log2 fold change data for 13 targets are collected here from the supplement of paper PMC10849652.

Common to all, as to assay: log2 fold change, soluble protein after heating vs DMSO (PISA); higher = thermal stabilisation; K562 lysate, 10 uM; active = over 0.2 and 3.5 SD of the protein, either way, in both replicates (recomputed)
Compound in assay [1]: Cc1cn(-c2cc(NC(=O)c3ccc(C)c(Nc4nccc(-c5cccnc5)n4)c3)cc(C(F)(F)F)c2)cn1 [nilotinib]
Put shortly:
(§1)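 Values give the log-two fold change in thermal stability against solvent controls, from duplicates. Crude K562 extract at 1 mg/mL protein, made by dounce homogenisation in PBS pH 7.4 with 1 mM MgCl2, was treated with 10 μM compound for 30 min. After 3 min heating across 48°C-58°C, aliquots were pooled, adjusted to 0.5% NP-40 at 4°C and centrifuged at 21,000xg for 90 min. The supernatant was measured by TMTpro 16plex LC-MS/MS with channel sums equalised.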

Compound in assay [2]: Cc1nc(Nc2n[nH]c3c2CN(C(=O)N[C@H](CN(C)C)c2ccccc2)C3(C)C)c2sccc2n1
Put shortly:
as §1

Compound in assay [3]: Cc1nc(Nc2ncc(C(=O)Nc3c(C)cccc3Cl)s2)cc(N2CCN(CCO)CC2)n1 [dasatinib]
Put shortly: as §1

Compound in assay [4]: Cc1ncc(-c2ccnc(Nc3ccc(S(C)(=O)=O)cc3)n2)n1C(C)C
Put shortly: as §1

Compound in assay [5]: Cn1cc(-c2ccc3c(c2)CCN3C(=O)Cc2cccc(C(F)(F)F)c2)c2c(N)ncnc21
Put shortly: as §1

Compound in assay [6]: Cn1cc(CNCC2CCN(c3ncc(C(=O)NO)cn3)CC2)c2ccccc21 [quisinostat]
Put shortly:
as §1

Compound in assay [7]: Cn1cncc1[C@@](N)(c1ccc(Cl)cc1)c1ccc2c(c1)c(-c1cccc(Cl)c1)cc(=O)n2C [tipifarnib]
Put shortly:
as §1

Compound in assay [8]: NC(=O)Nc1cc(-c2cccc(F)c2)sc1C(=O)N[C@H]1CCCNC1
Put shortly: as §1

Compound in assay [9]: NC(=O)c1cnc(N[C@@H]2CCCC[C@@H]2N)nc1Nc1cccc(-n2nccn2)c1
Put shortly:
as §1

Compound in assay [10]: NC1(c2ccc(-c3nc4ccn5c(=O)[nH]nc5c4cc3-c3ccccc3)cc2)CCC1
Put shortly: as §1

About 8,800 targets were measured; listed, in parts, are those with a hit and a random draw of the rest. About 0.5% of all pairs of compound and target were hits. Values without a mark were called inactive.

Sequence of UniProt P52948 (P52948 whole entry, looked up): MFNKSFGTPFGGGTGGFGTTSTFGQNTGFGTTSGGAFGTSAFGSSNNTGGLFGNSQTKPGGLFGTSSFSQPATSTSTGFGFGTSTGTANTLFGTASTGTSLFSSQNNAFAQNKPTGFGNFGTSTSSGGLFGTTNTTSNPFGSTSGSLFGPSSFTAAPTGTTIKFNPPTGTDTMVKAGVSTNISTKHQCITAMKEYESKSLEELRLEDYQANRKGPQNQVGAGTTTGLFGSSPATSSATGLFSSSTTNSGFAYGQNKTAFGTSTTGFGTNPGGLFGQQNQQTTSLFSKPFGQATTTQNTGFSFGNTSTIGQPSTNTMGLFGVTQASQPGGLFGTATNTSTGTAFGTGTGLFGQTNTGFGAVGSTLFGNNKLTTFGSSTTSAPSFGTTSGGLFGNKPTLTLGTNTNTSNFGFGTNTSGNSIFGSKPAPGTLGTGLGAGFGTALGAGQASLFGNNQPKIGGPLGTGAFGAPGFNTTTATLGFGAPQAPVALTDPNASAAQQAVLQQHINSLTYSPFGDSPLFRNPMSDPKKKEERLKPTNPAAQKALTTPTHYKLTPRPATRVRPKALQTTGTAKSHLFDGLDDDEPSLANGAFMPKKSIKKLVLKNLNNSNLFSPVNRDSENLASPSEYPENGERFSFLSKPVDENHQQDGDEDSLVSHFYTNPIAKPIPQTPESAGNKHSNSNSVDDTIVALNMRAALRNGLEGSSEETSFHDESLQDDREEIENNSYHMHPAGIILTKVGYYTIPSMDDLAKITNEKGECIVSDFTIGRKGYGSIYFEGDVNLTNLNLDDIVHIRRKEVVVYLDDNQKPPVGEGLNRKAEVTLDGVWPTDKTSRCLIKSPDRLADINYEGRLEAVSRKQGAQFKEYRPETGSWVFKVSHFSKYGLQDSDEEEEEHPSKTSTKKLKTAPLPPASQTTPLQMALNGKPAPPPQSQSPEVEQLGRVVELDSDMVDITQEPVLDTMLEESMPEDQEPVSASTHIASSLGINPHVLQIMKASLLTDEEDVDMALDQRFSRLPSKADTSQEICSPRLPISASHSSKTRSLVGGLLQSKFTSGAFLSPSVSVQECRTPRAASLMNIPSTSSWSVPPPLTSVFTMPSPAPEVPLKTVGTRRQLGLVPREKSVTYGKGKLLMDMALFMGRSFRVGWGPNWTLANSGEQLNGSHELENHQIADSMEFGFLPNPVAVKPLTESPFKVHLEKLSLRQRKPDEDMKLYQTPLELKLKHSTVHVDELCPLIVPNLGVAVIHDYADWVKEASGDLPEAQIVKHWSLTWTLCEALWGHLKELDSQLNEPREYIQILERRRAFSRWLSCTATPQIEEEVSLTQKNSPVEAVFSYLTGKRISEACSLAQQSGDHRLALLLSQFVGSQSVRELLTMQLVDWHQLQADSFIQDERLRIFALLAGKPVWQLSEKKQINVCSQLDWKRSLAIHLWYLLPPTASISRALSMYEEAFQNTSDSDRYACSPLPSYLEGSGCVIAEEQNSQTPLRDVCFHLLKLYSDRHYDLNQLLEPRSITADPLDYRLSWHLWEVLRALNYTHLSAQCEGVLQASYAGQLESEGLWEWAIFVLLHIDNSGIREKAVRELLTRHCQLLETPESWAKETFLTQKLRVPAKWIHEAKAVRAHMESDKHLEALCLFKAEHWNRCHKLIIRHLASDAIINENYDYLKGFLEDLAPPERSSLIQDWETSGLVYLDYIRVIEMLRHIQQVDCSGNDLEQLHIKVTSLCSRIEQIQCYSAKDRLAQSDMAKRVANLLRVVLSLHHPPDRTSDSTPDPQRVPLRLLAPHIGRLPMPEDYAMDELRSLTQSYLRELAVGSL
Sequence of UniProt Q9NQR4 (Q9NQR4 whole entry, looked up): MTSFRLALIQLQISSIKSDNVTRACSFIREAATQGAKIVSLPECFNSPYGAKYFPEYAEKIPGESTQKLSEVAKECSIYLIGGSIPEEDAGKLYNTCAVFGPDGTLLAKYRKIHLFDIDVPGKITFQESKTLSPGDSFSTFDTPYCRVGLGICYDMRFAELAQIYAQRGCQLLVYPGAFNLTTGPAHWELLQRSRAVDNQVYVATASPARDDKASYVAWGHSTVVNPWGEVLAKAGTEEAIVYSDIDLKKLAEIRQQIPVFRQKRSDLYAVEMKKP
Sequence of UniProt Q9BPX3 (Q9BPX3 whole entry, looked up): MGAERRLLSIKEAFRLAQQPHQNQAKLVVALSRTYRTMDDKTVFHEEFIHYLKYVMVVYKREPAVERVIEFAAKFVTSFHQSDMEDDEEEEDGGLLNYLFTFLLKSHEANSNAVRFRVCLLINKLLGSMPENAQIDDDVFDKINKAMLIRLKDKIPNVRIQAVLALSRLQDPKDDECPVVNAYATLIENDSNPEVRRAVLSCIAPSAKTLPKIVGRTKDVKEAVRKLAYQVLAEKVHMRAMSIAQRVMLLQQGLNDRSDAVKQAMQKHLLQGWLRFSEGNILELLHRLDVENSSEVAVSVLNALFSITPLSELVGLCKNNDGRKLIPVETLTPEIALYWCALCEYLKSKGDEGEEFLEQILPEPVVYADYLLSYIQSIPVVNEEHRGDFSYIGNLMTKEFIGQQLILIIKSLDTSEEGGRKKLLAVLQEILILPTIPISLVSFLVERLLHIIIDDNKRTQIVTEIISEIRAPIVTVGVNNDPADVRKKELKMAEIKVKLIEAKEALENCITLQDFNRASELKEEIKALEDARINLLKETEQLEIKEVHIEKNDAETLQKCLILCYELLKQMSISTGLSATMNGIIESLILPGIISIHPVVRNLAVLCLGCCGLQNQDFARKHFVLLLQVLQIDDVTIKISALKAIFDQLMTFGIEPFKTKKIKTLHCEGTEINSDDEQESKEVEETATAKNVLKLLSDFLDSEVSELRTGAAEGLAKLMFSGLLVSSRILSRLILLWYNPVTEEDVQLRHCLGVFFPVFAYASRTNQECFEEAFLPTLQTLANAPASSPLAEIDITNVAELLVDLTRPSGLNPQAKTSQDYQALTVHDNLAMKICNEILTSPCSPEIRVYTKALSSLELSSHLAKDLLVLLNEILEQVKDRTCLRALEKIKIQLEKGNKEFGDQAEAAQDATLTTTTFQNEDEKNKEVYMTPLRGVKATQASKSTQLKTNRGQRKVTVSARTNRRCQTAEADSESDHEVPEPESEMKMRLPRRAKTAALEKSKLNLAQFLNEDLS
Sequence of UniProt Q6N063 (Q6N063 whole entry, looked up): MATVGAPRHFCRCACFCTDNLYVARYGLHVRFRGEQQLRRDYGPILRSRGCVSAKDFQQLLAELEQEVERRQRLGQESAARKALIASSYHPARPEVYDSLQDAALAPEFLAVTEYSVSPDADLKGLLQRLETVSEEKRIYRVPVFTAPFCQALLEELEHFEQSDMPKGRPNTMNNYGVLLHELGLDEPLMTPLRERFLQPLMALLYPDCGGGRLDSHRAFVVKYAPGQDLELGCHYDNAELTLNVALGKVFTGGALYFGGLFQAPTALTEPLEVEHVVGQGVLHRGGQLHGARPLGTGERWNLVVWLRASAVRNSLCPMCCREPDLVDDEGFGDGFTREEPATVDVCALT
Sequence of UniProt Q9BZD4 (Q9BZD4 whole entry, looked up): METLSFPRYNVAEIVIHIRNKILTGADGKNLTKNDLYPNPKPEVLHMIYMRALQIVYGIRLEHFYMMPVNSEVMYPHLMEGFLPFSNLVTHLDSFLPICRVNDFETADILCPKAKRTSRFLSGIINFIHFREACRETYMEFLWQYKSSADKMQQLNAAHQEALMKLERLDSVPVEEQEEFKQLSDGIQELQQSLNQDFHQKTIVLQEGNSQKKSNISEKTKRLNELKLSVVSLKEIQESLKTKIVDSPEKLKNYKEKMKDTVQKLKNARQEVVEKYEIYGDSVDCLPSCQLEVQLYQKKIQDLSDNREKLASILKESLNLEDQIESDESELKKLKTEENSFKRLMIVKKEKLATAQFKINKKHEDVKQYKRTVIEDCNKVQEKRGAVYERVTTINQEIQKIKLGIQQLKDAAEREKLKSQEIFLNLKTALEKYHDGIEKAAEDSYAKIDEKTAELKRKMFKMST
Sequence of UniProt Q8TDX7 (Q8TDX7 whole entry, looked up): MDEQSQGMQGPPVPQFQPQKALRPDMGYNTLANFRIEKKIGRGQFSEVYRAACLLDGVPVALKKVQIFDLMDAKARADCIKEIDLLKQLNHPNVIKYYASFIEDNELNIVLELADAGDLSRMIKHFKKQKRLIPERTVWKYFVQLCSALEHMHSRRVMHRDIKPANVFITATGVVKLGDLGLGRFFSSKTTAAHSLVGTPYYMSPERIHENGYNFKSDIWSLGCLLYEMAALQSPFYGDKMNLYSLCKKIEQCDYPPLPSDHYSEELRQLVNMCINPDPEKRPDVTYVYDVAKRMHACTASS
Sequence of UniProt P04150 (P04150 whole entry, looked up): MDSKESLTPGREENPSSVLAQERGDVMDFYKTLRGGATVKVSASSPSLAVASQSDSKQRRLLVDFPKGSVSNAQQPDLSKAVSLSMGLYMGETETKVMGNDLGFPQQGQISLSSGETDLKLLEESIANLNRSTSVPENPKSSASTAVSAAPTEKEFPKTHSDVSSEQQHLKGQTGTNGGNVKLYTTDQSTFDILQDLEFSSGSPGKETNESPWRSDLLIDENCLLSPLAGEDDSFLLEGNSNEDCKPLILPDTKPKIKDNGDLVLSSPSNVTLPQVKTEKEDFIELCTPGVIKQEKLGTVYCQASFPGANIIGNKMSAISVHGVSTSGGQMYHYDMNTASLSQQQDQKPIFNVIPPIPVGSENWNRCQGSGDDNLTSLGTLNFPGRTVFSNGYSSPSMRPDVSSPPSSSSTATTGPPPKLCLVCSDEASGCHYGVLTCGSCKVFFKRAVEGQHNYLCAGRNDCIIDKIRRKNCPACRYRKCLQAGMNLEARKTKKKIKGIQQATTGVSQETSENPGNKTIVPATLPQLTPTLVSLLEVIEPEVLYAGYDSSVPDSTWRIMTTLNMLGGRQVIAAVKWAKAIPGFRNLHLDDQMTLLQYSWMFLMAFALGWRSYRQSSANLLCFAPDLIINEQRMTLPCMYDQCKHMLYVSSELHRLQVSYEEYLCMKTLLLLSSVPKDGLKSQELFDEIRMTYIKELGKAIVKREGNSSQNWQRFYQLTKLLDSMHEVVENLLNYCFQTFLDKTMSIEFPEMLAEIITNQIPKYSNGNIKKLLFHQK

In the case of NUF2 (UniProt Q9BZD4), the log2 fold change in assay [1] was -0.011; in assay [2], 0.002; in [3], -0.044; in assay [4], -0.005; in [5], 0.017; in assay [6], -0.012. Also, the log2 fold change in assay [7] was 0.003; in [8], 0.061; in [9] it was 0.013; in assay [10] it was -0.014.
NCAPG (UniProt Q9BPX3): the log2 fold change in assay [1] is 0.01; in [2] it was 0.002; in assay [3], -0.062; in assay [4], 0; in [5], 0.007; in assay [6], -0.08. In addition, the log2 fold change in assay [7] was 0; in assay [8] it was 0.012; in assay [9], -0.004; in assay [10], -0.019.
As to OSBPL6 isoform 5 (UniProt Q9BZF3), the log2 fold change is 0.281 in assay [1]; 0.018 in assay [2]; -0.082 in assay [3]; -0.045 in assay [4]; 0.036 in assay [5]; -0.07 in assay [6]. The log2 fold change was -0.003 in assay [7], 0.122 in assay [8], 0.007 in [9] and -0.238 in [10].
Regarding NIT2 (UniProt Q9NQR4), the log2 fold change in assay [1] was -0.011; in assay [2], 0.001; in [3], -0.03; in assay [4], -0.021; in [5], -0.027; in assay [6], 0.004. The log2 fold change in assay [7] was 0.019; in assay [8], 0.021; in [9] it was -0.016; in assay [10] it was -0.023.
In the case of N4BP2 (UniProt Q86UW6), the log2 fold change in assay [1] is 0.026; in assay [2], 0.036; in [3], -0.024; in assay [4], -0.043; in assay [5] it was 0.061; in assay [6], -0.001. The log2 fold change in assay [7] is -0.061; in assay [8] it was 0.037; in [9], -0.018; in [10] it was -0.048.
Consider OTUD7B (UniProt Q6GQQ9), for which the log2 fold change in assay [1] was -0.017; in assay [2] it was 0.017; in assay [3] it was 0.005; in [4], 0.03; in [5], 0.027; in assay [6], -0.252. The log2 fold change in assay [7] was 0.05; in assay [8] it was 0.142; in [9], 0.026; in assay [10] it was -0.095.
Regarding NUP98 (UniProt P52948), the log2 fold change in assay [1] was -0.041; in assay [2], -0.017; in [3], -0.053; in assay [4] it was -0.008; in [5] it was 0.031; in [6], -0.049. Moreover, the log2 fold change is -0.12 in assay [7], 0.055 in assay [8], -0.002 in assay [9] and 0.003 in assay [10].
Regarding NEK7 (UniProt Q8TDX7), the log2 fold change in [1] was 0.003; in assay [2], 0.016; in assay [3], -0.03; in [4] it was 0.045; in [5] it was 0.168; in assay [6] it was -0.018. Also, the log2 fold change in assay [7] was -0.006; in assay [8] it was 0.033; in assay [9] it was 0.018; in [10], 0.01.
Consider OGFOD2 (UniProt Q6N063), for which the log2 fold change in assay [1] was -0.002; in [2], 0.005; in assay [3] it was 0.006; in [4], 0.063; in assay [5], 0.048; in assay [6], 0.031. The log2 fold change was 0.026 in assay [7], 0.049 in [8], -0.017 in [9] and 0.049 in assay [10].
Consider NCOR2 (UniProt C9J0Q5), for which the log2 fold change in [1] is 0.09; in assay [2] it was -0.034; in [3], -0.082; in assay [4], 0.043; in assay [5], -0.015; in assay [6], -0.034. Besides, the log2 fold change was -0.045 in assay [7], 0.047 in assay [8], 0.025 in assay [9] and 0.022 in assay [10].
NUMBL (UniProt Q9Y6R0): the log2 fold change in [1] is 0.038; in assay [2], -0.013; in assay [3] it was -0.041; in assay [4], -0.12; in assay [5], 0.219; in assay [6], 0.04. The log2 fold change in assay [7] is -0.06; in assay [8], -0.415 (active); in assay [9], -0.055; in assay [10] it was -0.046.
Take MRPS18A isoform 2 (UniProt Q9NVS2): the log2 fold change in assay [1] was 0.031; in assay [2] it was -0.022; in [3], -0.054; in [4], -0.033; in assay [5] it was 0.006; in assay [6], -0.012. The log2 fold change in assay [7] was -0.026; in assay [8], 0.036; in assay [9] it was 0.014; in [10] it was -0.065.
As to NR3C1 isoform 3 (UniProt P04150), the log2 fold change in assay [1] is -0.021; in assay [2] it was -0.069; in assay [3] it was -0.042; in assay [4], 0.044; in assay [5], -0.014; in assay [6], -0.032. The log2 fold change in assay [7] is -0.038; in assay [8], 0.035; in assay [9], 0.03; in assay [10], -0.021.
